# Results: PubChem BioAssay AID463205 (Broad Institute, 2010)
# The whole screen tested about 2,400 compounds, of which about 20 (0.8%) were called active.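 Rule for the calls: active = AC50 no more than ten times the highest tested concentration, or full inhibition at every dose giving a flat fit (cut at about 30 µM in these data); inconclusive = flat fit with activity between 30% and 70%, or poor-quality invalid fit; inactive = AC50 more than ten times the top tested dose.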 What follows is part of a selection rich in actives, with near analogues and random picks from the rest.
# Assay: inhibitors of ADP-Glo detection reagents, dose response, artefact control for GSK-3a inhibitor project, biochemical, luminescence, cell-free, homogeneous (AID 463205);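 note: kinase-free counter-screen against the ADP-Glo detection reagents only; potency is for inhibitors that reduce the luminescence signal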
# Conditions: 5 uM ADP
row,SMILES,AC50
1,NCCNc1ccc([N+](=O)[O-])c(NC2CC2)c1,> 30 µM (inactive)
2,COc1cccc(/C=N/n2cncn2)c1OCC#N,> 30 µM (inactive)
3,CN(C)c1ccc(/C=N/NC(=O)c2ccccc2Cl)cc1,> 30 µM (inactive)
4,Cc1cccc2c(N=Nc3ccccc3)c(O)[nH]c12,> 30 µM (inactive)
5,CCN1CCN(c2nc(Nc3cccc(F)c3)nc(N)c2[N+](=O)[O-])CC1,> 30 µM (inactive)
6,OCc1cn(-c2ccccc2)nn1,> 30 µM (inactive)
7,Cc1nc2c(C)cccn2c1/C(O)=C1\C(=O)C(=O)N(CCN2CCOCC2)C1c1cccs1 (centres undefined),> 30 µM (inactive)
8,Cc1cccc(C)c1OCC(O)CNC(C)c1ccccc1 (centres undefined),> 30 µM (inactive)
9,CCOC(=O)c1[nH]c2c(c1C)C(=O)CC(c1ccc(OC)c(OC)c1)C2 (centres undefined),> 30 µM (inactive)
10,CCCc1[nH]nc2c1C(c1ccc(O)c(OC)c1)C(C#N)=C(N)O2 (centres undefined),> 30 µM (inactive)
11,COc1ccccc1NC(=O)CSc1nnc(-c2ccccc2)o1,> 30 µM (inactive)
12,COc1cccc(NC(=O)[C@@H]2CCCN2S(=O)(=O)c2cccc3cccnc23)c1,> 30 µM (inactive)
13,Cn1c(N=Nc2ccccc2)nc2ccccc21,27.9 µM (active)
14,COCCNC(=O)c1ccc(Cn2c(=S)[nH]c3cc4c(cc3c2=O)OCO4)cc1,> 30 µM (inactive)
15,COc1ccc(C(=O)c2ccccc2Cl)cc1,> 30 µM (inactive)
16,COc1ccc(Nc2sc(C(=O)c3ccc(Cl)cc3)c(N)c2C(=O)Nc2ccccc2OC)cc1,> 30 µM (inactive)
17,CC(=O)Nc1ccc(Nc2ncnc(N)c2[N+](=O)[O-])cc1,> 30 µM (inactive)
18,COc1ccc(C(=O)O/N=C(\N)c2ccccn2)c(OC)c1,> 30 µM (inactive)
19,CCOC(=O)c1sc(NC(=O)C2CC2)cc1C,> 30 µM (inactive)
20,COc1ccc(OC)c(/C=C2\Oc3cc(OCC(=O)N4CCC[C@H]4C(=O)O)ccc3C2=O)c1,> 30 µM (inactive)

row,SMILES,AC50
1,O=C(CSc1ccccn1)Nc1nc2ccc(Br)cc2s1,> 30 µM (inactive)
2,COc1ccc(C2C3(C#N)C(N)=NC(OC)(OC)C23C#N)cc1 (centres undefined),> 30 µM (inactive)
3,CC(C)CC(=O)NC(=S)Nc1sc2c(c1C(N)=O)CCC2,> 30 µM (inactive)
4,COc1ccc(/C=C/c2nc(N)nc(-c3ccccc3O)n2)cc1OC,> 30 µM (inactive)
5,Cc1ccc(C(=O)O/N=C(\N)c2cccc([N+](=O)[O-])c2)cc1,> 30 µM (inactive)
6,COc1c2ccccc2nc2ccccc12,> 30 µM (inactive)
7,Cc1sc2ncnc(N3CCC(C(=O)Nc4ccc(C#N)cc4)CC3)c2c1C,> 30 µM (inactive)
8,CCc1c(C)c(C#N)c2nc3ccccc3n2c1NC,> 30 µM (inactive)
9,COc1ccc(-c2cc(C(=O)N3CCN(c4ccccc4)CC3)no2)cc1OC,> 30 µM (inactive)
10,Cc1ccc(C)c(N2CC(C(=O)Nc3nccs3)CC2=O)c1 (centres undefined),> 30 µM (inactive)
11,O=C(Nc1cccc(Cl)c1N1CCOCC1)c1ccc(Br)o1,> 30 µM (inactive)
12,O=C(CSc1ccccc1)Nc1ccc2c(c1)C(=O)NC2=O,> 30 µM (inactive)
13,O=c1cc(-c2ccsc2)oc2ccccc12,> 30 µM (inactive)
14,COCc1c(C(=O)N/N=C\c2cccnc2)nnn1-c1nonc1N,> 30 µM (inactive)
15,COC1(OC)N=C(N)C2(C#N)C(c3ccc4c(c3)OCO4)C12C#N (centres undefined),> 30 µM (inactive)
16,O=C1c2cnc3nc(SCc4ccccc4)nn3c2CC2c3ccccc3CCN12 (centres undefined),> 30 µM (inactive)
17,COc1ccc(NC(=O)CSc2nnc(-c3cccc(O)c3)o2)cc1,> 30 µM (inactive)
18,Cc1ccc(-c2nc3n(n2)Cc2ccccc2-3)cc1,> 30 µM (inactive)
19,C=CCNc1nc(N)c(C(=O)Nc2cc(C)on2)s1,> 30 µM (inactive)
20,O=C1CC(c2cccs2)CC2=C1C(c1ccccc1)n1ncnc1N2 (centres undefined),> 30 µM (inactive)

row,SMILES,AC50
1,CCOC(=O)c1cnc2c(Cl)c(Cl)ccc2c1N1CCN(C)CC1,> 30 µM (inactive)
2,COc1cccc(/C=c2\s/c(=C\C(=O)C(C)(C)C)[nH]c2=O)c1,> 30 µM (inactive)
3,COc1ccccc1/C=N/NC(=O)c1nnn(-c2nonc2N)c1-c1cccs1,> 30 µM (inactive)
4,O=[N+]([O-])c1cc(S(=O)(=O)N2CCCCC2)ccc1NCCCN1CCOCC1,> 30 µM (inactive)
5,COc1ccc(S(=O)(=O)Nc2c(C(=O)O)[nH]c3ccc(OC)cc23)cc1,> 30 µM (inactive)
6,CCC/C(=N/NC(=O)c1nnn(-c2nonc2N)c1CN1CCCCC1)c1ccccc1,> 30 µM (inactive)
7,O=C(CSc1nnc(-c2ccncc2)s1)Nc1ccccc1,> 30 µM (inactive)
8,Cc1ccc(-c2cn3cccnc3n2)cc1NC(=O)c1cccs1,> 30 µM (inactive)
9,COc1ccccc1CC(=O)N1CCOCC1,> 30 µM (inactive)
10,Cc1cc(NC(=O)COC(=O)c2cc(S(=O)(=O)N3CCOCC3)ccc2N2CCCCC2)no1,> 30 µM (inactive)
11,O=C(COC(=O)c1ccc(F)cc1F)Nc1ccc(Cl)cn1,> 30 µM (inactive)
12,Cc1ccnc(NC(=O)Cn2c(=O)oc3cc(S(=O)(=O)N4CCCC4)ccc32)c1,> 30 µM (inactive)
13,COc1ccc(CNc2ccc3cn[nH]c3c2)c(OC)c1OC,> 30 µM (inactive)
14,CCN(C(=O)C1CCCN1S(=O)(=O)c1cccc2nsnc12)c1ccccc1 (centres undefined),> 30 µM (inactive)
15,CCN(CC)C(=O)c1oc2ccc(S(=O)(=O)N3CCCCCC3)cc2c1C,> 30 µM (inactive)
16,Nc1nonc1-n1nnc(C(=O)N/N=C/c2ccncc2)c1CSc1ccc(Cl)cc1,> 30 µM (inactive)
17,Cc1ccc2c(c1)COc1c3ccc(C(=O)N4CCOCC4)cc3nn1-2,> 30 µM (inactive)
18,Cc1cccc(C(=O)O/N=C(\N)c2cccc([N+](=O)[O-])c2)c1,> 30 µM (inactive)
19,CCNc1nc(NCC)nc(C(=O)OCCO)n1,> 30 µM (inactive)
